# Assay results published in PubChem BioAssay (EPA / NIEHS).
# Where “and” joins values, the source holds several entries; their conditions need not be identical. Equal values may be shown once. Where a structure was tested more than once in an assay, its records may differ in their call. Calls of active or inactive are those of the source. Rule for the calls: active = hit-call score of the fitted dose curve at least 0.9, where 1 is the maximum; inactive = score below 0.9.
# What was measured:
# [1] = BSK_MyoF_SRB: Viability Assessment in the BioMAP Diversity Plus: MyoF Assay (AID 2284267); conditions: primary human lung fibroblasts;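 note: total protein by SRB absorbance in parallel cultures as cytotoxicity measure; cells assessed 24 h after compound addition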
# Outline: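 Cytotoxicity read-out: after 10% TCA fixation, parallel human lung fibroblast cultures were stained with 0.1% SRB at 24 h post-dosing and read at 560 nm; DMSO served as baseline.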
# [2] = read-out: Matrix Metallopeptidase 1 (MMP1), MMP1 (gene 4312); assay: BSK_MyoF_MMP1: BioMAP Diversity Plus: MyoF Assay for Matrix Metallopeptidase 1 (MMP1) Biomarker Activity (AID 2284268); conditions: primary human lung fibroblasts
# Outline: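 Cells: human lung fibroblasts. Exposure: 24 h chemical dosing. Detection: ELISA for MMP1. Analysis: upward fitting against DMSO negative control.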
# [3] = read-out: TIMP metallopeptidase inhibitor 1 (TIMP1), TIMP1 (gene 7076); assay: BSK_MyoF_TIMP1: BioMAP Diversity Plus: MyoF Assay for TIMP metallopeptidase inhibitor 1 (TIMP1) Biomarker Activity (AID 2284269); conditions: primary human lung fibroblasts
# Outline: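 Primary human lung fibroblasts, MyoF multiplex system; chemical exposure 24 h; TIMP-1 by ELISA; positive fitting direction vs DMSO control.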
# [4] = read-out: Matrix Metallopeptidase 1 (MMP1), MMP1 (gene 4312); assay: BSK_BF4T_MMP1: BioMAP Diversity Plus: BF4T Assay for Matrix Metallopeptidase 1 (MMP1) Biomarker Activity (AID 2284270); conditions: primary human bronchial epithelial cells with fibroblasts
# Outline: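 MMP-1 quantified by ELISA in primary human bronchial epithelial/dermal fibroblast co-cultures, 24 hours post-dosing, with DMSO as baseline; parallel sulforhodamine B staining (560 nm) tracks overt cytotoxicity.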
# [5] = read-out: Matrix Metallopeptidase 3 (MMP3), MMP3 (gene 4314); assay: BSK_BF4T_MMP3: BioMAP Diversity Plus: BF4T Assay for Matrix Metallopeptidase 3 (MMP3) Biomarker Activity (AID 2284271); conditions: primary human bronchial epithelial cells with fibroblasts
# Outline: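 MMP-3 level read by ELISA after 24 h chemical exposure of bronchial epithelial cell/dermal fibroblast co-cultures, fitted upward relative to DMSO. Parallel cultures stained with 0.1% SRB after TCA fixation gauge overt cytotoxicity.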
# [6] = read-out: Tissue plasminogen activator (tPA), PLAT (gene 5327); assay: BSK_BF4T_tPA: BioMAP Diversity Plus: BF4T Assay for Tissue plasminogen activator (tPA) Biomarker Activity (AID 2284272); conditions: primary human bronchial epithelial cells with fibroblasts
# Outline: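 tPA level quantified by ELISA at 24 h post-treatment in bronchial epithelial/dermal fibroblast co-cultures, gain of signal scored against DMSO baseline. Parallel cultures stained with 0.1% SRB (560 nm) to flag overt cytotoxicity.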
# [7] = read-out: Plasminogen Activator Inhibitor-1 (PAI1), SERPINE1 (gene 5054); assay: BSK_BF4T_PAI1: BioMAP Diversity Plus: BF4T Assay for Plasminogen Activator Inhibitor-1 (PAI1) Biomarker Activity (AID 2284273); conditions: primary human bronchial epithelial cells with fibroblasts
# Outline: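 PAI-1 levels quantified by ELISA 24 h post-dosing in bronchial epithelial cell plus dermal fibroblast cultures. Signal gain referenced to DMSO baseline. Sulforhodamine B total-protein staining of parallel wells checked cytotoxicity.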
# [8] = BSK_BF4T_SRB: Viability Assessment in the BioMAP Diversity Plus: BF4T Assay (AID 2284274); conditions: primary human bronchial epithelial cells with fibroblasts;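 for AC50: measured 24 h after compound addition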
# Outline: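 Cytotoxicity measured as total protein: cells fixed with 10% TCA, stained with 0.1% SRB, read at 560 nm. Bronchial epithelial/dermal fibroblast co-culture, 24 h after dosing, with positive-direction fitting relative to DMSO.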
# [9] = read-out: urokinase Plasminogen Activator (uPA), PLAU (gene 5328); assay: BSK_BF4T_uPA: BioMAP Diversity Plus: BF4T Assay for urokinase Plasminogen Activator (uPA) Biomarker Activity (AID 2284275); conditions: primary human bronchial epithelial cells with fibroblasts
# Outline: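 uPA levels measured by ELISA at 24 hours in BF4T cultures (bronchial epithelial cells plus dermal fibroblasts) and compared with DMSO; cytotoxicity tracked in parallel cultures by sulforhodamine B staining.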
# [10] = read-out: Matrix Metallopeptidase 9 (MMP9), MMP9 (gene 4318); assay: BSK_BF4T_MMP9: BioMAP Diversity Plus: BF4T Assay for Matrix Metallopeptidase 9 (MMP9) Biomarker Activity (AID 2284276); conditions: primary human bronchial epithelial cells with fibroblasts
# Outline: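 MMP-9 levels were measured by ELISA after 24 h exposure of bronchial epithelial cell/dermal fibroblast co-cultures, with DMSO as baseline. Parallel cultures were stained with 0.1% SRB after TCA fixation, read at 560 nm, to flag overt cytotoxicity.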
# [11] = read-out: Interleukin-8 (IL8), CXCL8 (gene 3576); assay: BSK_IMphg_IL8: BioMAP Diversity Plus: IMphg Assay for Interleukin-8 (IL8) Biomarker Activity (AID 2284277); conditions: primary human endothelial cells with macrophages
# Outline: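 IL-8 levels were measured by ELISA 24 h after dosing in primary human venular endothelial cell–macrophage cultures, referenced to DMSO; parallel SRB staining monitored overt cytotoxicity.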
# [12] = read-out: Intercellular Adhesion Molecule 1 (ICAM1), ICAM1 (gene 3383); assay: BSK_BE3C_ICAM1: BioMAP Diversity Plus: BE3C Assay for Intercellular Adhesion Molecule 1 (ICAM1) Biomarker Activity (AID 2284278); conditions: primary human bronchial epithelial cells;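 for outcome: cell-surface ICAM-1 protein level quantified by ELISA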
# Outline: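 ICAM-1 quantified by ELISA and fitted against DMSO baseline, 24 h post-dosing in BE3C cultures of primary human lung bronchial epithelial cells. Cytotoxicity checked in parallel cultures by total protein SRB staining.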
# [13] = read-out: Interferon-inducible T-cell alpha chemoattractant (ITAC), CXCL11 (gene 6373); assay: BSK_BE3C_ITAC: BioMAP Diversity Plus: BE3C Assay for Interferon-inducible T-cell alpha chemoattractant (ITAC) Biomarker Activity (AID 2284279); conditions: primary human bronchial epithelial cells
# Outline: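 Steps: dose human bronchial epithelial cells with chemical; incubate 24 h; measure I-TAC by ELISA; fit endpoint in positive direction against DMSO control. Cytotoxicity was checked in parallel cultures by SRB staining at harvest.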
# [14] = read-out: Interleukin-8 (IL8), CXCL8 (gene 3576); assay: BSK_BE3C_IL8: BioMAP Diversity Plus: BE3C Assay for Interleukin-8 (IL8) Biomarker Activity (AID 2284280); conditions: primary human bronchial epithelial cells
# Outline: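 Dose human bronchial epithelial cells with chemical; incubate 24 h; quantify IL-8 by ELISA; fit response upward versus DMSO controls.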
# [15] = read-out: Epidermal growth factor receptor (EGFR), EGFR (gene 1956); assay: BSK_BE3C_EGFR: BioMAP Diversity Plus: BE3C Assay for Epidermal growth factor receptor (EGFR) Biomarker Activity (AID 2284281); conditions: primary human bronchial epithelial cells
# Outline: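 ELISA read-out of EGFR levels on human bronchial epithelial primary cells collected 24 h post-dosing. DMSO served as negative control and baseline for gain-of-signal fitting.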
# KRT18 (gene 3875) = assay: BSK_BE3C_Keratin818: BioMAP Diversity Plus: BE3C Assay for Keratin 818 Biomarker Activity (AID 2284282); conditions: primary human bronchial epithelial cells
# Outline: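 ELISA readout of Keratin 8/18 in human primary bronchial epithelial cultures after 24 h chemical exposure, DMSO baseline. Parallel SRB staining (0.1%, TCA-fixed, 560 nm) served as cytotoxicity check.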
# [16] = read-out: Matrix Metallopeptidase 9 (MMP9), MMP9 (gene 4318); assay: BSK_BE3C_MMP9: BioMAP Diversity Plus: BE3C Assay for Matrix Metallopeptidase 9 (MMP9) Biomarker Activity (AID 2284283); conditions: primary human bronchial epithelial cells
# Outline: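 ELISA read-out of MMP-9 after 24 h compound exposure of human lung bronchial epithelial primary cells (BE3C). Fit in gain direction vs DMSO negative control; total protein by SRB in parallel cultures flagged overt cytotoxicity.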
# [17] = read-out: Plasminogen activator inhibitor-1 (PAI1), SERPINE1 (gene 5054); assay: BSK_CASM3C_PAI1: BioMAP Diversity Plus: CASM3C Assay for Plasminogen activator inhibitor-1 (PAI1) Biomarker Activity (AID 2284284); conditions: primary human coronary artery smooth muscle cells
# [18] = read-out: Monocyte Chemoattractant Protein-1 (MCP1), CCL2 (gene 6347); assay: BSK_hDFCGF_MCP1: BioMAP Diversity Plus: hDFCGF Assay for Monocyte Chemoattractant Protein-1 (MCP1) Biomarker Activity (AID 2284285); conditions: primary human foreskin fibroblasts
# Outline: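 MCP-1 ELISA readout was taken 24 hours after dosing primary human dermal fibroblasts in the hDFCGF system, with DMSO as baseline. Parallel sulforhodamine B staining of total protein tracked overt cytotoxicity.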
# [19] = read-out: Vascular cell adhesion molecule 1 (VCAM1), VCAM1 (gene 7412); assay: BSK_IMphg_VCAM1: BioMAP Diversity Plus: IMphg Assay for Vascular cell adhesion molecule 1 (VCAM1) Biomarker Activity (AID 2284286); conditions: primary human endothelial cells with macrophages
# Outline: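 ELISA read-out of VCAM-1 on venular endothelial cell/macrophage co-cultures at 24 h post-treatment, with DMSO as baseline and positive-direction fitting. Parallel sulforhodamine B total-protein staining (560 nm) served as the overt cytotoxicity measure.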
compound,measurement,setting,value
OCCC(F)(F)C(F)(F)C(F)(F)C(F)(F)C(F)(F)C(F)(F)F,outcome,[1],inactive
same,outcome,[2],inactive
same,outcome,[3],inactive
same,outcome,[4],inactive
same,outcome,[5],inactive
same,outcome,[6],inactive
same,outcome,[7],inactive
same,outcome,[8],inactive
same,outcome,[9],inactive
same,outcome,[10],inactive
same,outcome,[11],inactive
same,outcome,[12],inactive
same,outcome,[13],inactive
same,outcome,[14],inactive
same,outcome,[15],inactive
same,outcome,KRT18 (gene 3875),inactive
same,outcome,[16],inactive
same,outcome,[17],inactive
same,AC50,[18],49.6 µM (active) and 54.3 µM (active)
same,outcome,[19],inactive
NCC(F)(F)C(F)(F)C(F)(F)C(F)(F)C(F)(F)C(F)(F)C(F)(F)F,outcome,[1],inactive
same,outcome,[2],inactive
same,outcome,[3],inactive
same,outcome,[4],inactive
same,outcome,[5],inactive
same,outcome,[6],inactive
same,outcome,[7],inactive
same,outcome,[8],inactive
same,outcome,[9],inactive
same,outcome,[10],inactive
same,outcome,[11],inactive
same,outcome,[12],inactive
same,outcome,[13],inactive
same,outcome,[14],inactive
same,outcome,[15],inactive
same,outcome,KRT18 (gene 3875),inactive
same,outcome,[16],inactive
same,outcome,[17],inactive
same,outcome,[18],inactive
same,outcome,[19],inactive
FC(F)(I)C(F)(F)C(F)(F)C(F)(F)C(F)(F)C(F)(F)I,AC50,[1],7.31 µM (active) [middle of 5 runs]
same,outcome,[2],inactive
same,AC50,[3],7.01 µM (active) [middle of 5 runs]
same,AC50,[4],23.4 µM (active) [middle of 5 runs]
same,AC50,[5],19.3 µM (active) [middle of 4 runs]
same,outcome,[5],inactive
same,AC50,[6],7.56 µM (active) [middle of 5 runs]
same,AC50,[7],19.3 µM (active) [middle of 5 runs]
same,AC50,[8],21.9 µM (active) [middle of 5 runs]
same,AC50,[9],14.4 µM (active) [middle of 5 runs]
same,AC50,[10],18.9 µM (active) [middle of 5 runs]
same,AC50,[11],47.1 µM (active) [middle of 4 runs]
same,outcome,[11],inactive
same,AC50,[12],32.3 µM (active) [middle of 5 runs]
same,AC50,[13],20.4 µM (active) [middle of 5 runs]
same,AC50,[14],19.6 µM (active) [middle of 5 runs]
same,AC50,[18],5.13 µM (active) [middle of 5 runs]
same,AC50,[19],43.1 µM (active) [middle of 5 runs]
